ELG1 repair inh = blocks ELG1-dependent DNA repair in HEK293T cells | HEK293T ELG1-luciferase reporter, luminescence, 16 h; DNA damage induced by 5-fluorouridine | Potency, µM (series often up to 46.1 µM), for inactives: top-dose activity change, negative = inhibition, actives largely listed as inhibitors | actives 2.3% (n = 330,000) | AID 504467; also: potency is read from the fitted curve at half-maximal effect; nearly all actives have a fitted effect of over 55% in size
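Overnight (16 hr) co-exposure of 2,000 cells/well to 5-fluorouridine and compound at 37 °C preceded detection. Luciferase was quantified via ONE-Glo luminescence; loss of signal denotes inhibition.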
HT1080-NT tox = kills 2HG-producing HT-1080-NT fibrosarcoma cells; HT-1080-NT fibrosarcoma viability, CellTiter-Glo ATP luminescence, 48 h; Potency, µM (highest dose often 46.1 µM), inactives show at the top dose activity, negative = less viability, most hits filed as cytotoxic; actives 1.6% (n = 360,000); AID 686970;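 also: NT is the 2HG producing partner of a matched IDH1 knockdown line; potency is read from the fitted curve at half-maximal effect; 0% = DMSO-treated cells and -100% = media-only wells without cells; nearly all actives have a fitted effect of over 55% in size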
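A 48-hour cytotoxicity screen used HT-1080-NT cells plated 2 hours before compound delivery. ATP-based CellTiter-Glo luminescence measured viability, normalized to DMSO and no-cell controls.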
DT40 TDP1 no CPT = qHTS for Inhibitors of human tyrosyl-DNA phosphodiesterase 1 (TDP1): qHTS in cells in absence of CPT. DT40 Tdp1-/- hTDP1 cells, no CPT, ATP luminescence, 48 h. Potency, µM (highest dose often 46.2 µM), for the others: at the highest dose activity change, negative = growth inhibition, hits mostly inhibitors. actives 15% (n = 420,000); also: potency is read from the fitted curve at half-maximal effect; nearly all actives have a fitted effect of over 55% in size
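Chicken DT40 Tdp1-/- cells complemented with human TDP1, screened without camptothecin (DMSO vehicle only), 400 cells/well. Compounds pin-transferred, cells incubated at 37 °C for at least 48 hr. Growth read as ATP-dependent luminescence (CellTiter-Glo, 30 min at RT).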
IL-1B inflam inh = inflammasome signaling inhibition, IL-1 beta readout | THP-1 LPS/ATP IL-1B secretion, AlphaLISA, 16 h; hits give low values | activity change, % at 57.5 µM | actives 4.7% (n = 360,000) | AID 743279; in the data active = activity change below about -50%; inconclusive = mostly about -30% to -49%
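THP-1 cells pretreated 1 hr with compounds (up to 57.5 uM final), then stimulated with LPS (250 ng/mL final) plus ATP (1.25 mM final); secreted IL-1B measured by AlphaLISA after 16 hr, decreased signal indicating inhibition.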
TDP1 cell CPT = growth inhibition of DT40 Tdp1-/-;hTDP1 cells with camptothecin (screen for TDP1 inhibitors); chicken DT40 Tdp1-/-;hTDP1 cells + 20 nM CPT, ATP luminescence, 48 h; AID 686979; Potency, µM (titrated, usually from 46.2 µM), without a hit: at the highest dose activity change, negative = growth inhibition, usual class: inhibitors; actives 12% (n = 420,000); also: potency is read from the fitted curve at half-maximal effect; nearly all actives have a fitted effect of over 55% in size
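Chicken DT40 Tdp1-/- cells stably complemented with human TDP1 were seeded at 400 cells/well in medium containing 20 nM camptothecin, exposed to pin-transferred compounds, and grown at 37 °C for at least 48 hr. Viability was read as ATP luminescence.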
HT1080 IDH1KD tx = HT-1080 IDH1 knockdown cell toxicity (counter line); HT-1080 IDH1 knockdown viability, ATP luminescence, 48 h; Potency, µM (doses to about 46.1 µM), for inactives: at the top dose activity, negative = toxicity, most hits filed as cytotoxic; actives 2% (n = 360,000); AID 686971;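 also: potency is read from the fitted curve at half-maximal effect; 0% = DMSO wells and -100% = cell-free medium wells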
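Assay cells: HT-1080 with IDH1 knockdown, 750 per well, RPMI/5% FBS. Exposure: 48 h at 37 °C following 2 h pre-incubation. Read: CellTiter-Glo luminescence; fitted concentration-response, curve class assigned.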
* marks the source's active call; other numbers are inactive results; [ ] = dose if it differs, or a comment. In the library only some 19% were active in any assay of this set; here they are far more common. Unless noted, calls follow the shape of the dose curve; as a rule, active = well fitted curve in the direction sought with a large enough effect; inconclusive = small, poorly fitted or top-dose-only effect, or another doubt; inactive = no such curve, though single readings can be large; an effect the other way counts as inactive or inconclusive. Unless noted, % is scaled to controls: 0 for no effect and ±100 for the full control effect.

`COCCNC(=O)C1(C)CCCN(C(=O)c2cccc(C(F)(F)F)c2)C1` (stereo unspecified) gave HT1080-NT tox 11.8%, DT40 TDP1 no CPT -17.2%, IL-1B inflam inh 21.1, TDP1 cell CPT -17.6% and HT1080 IDH1KD tx 0.5%.
Screening N[C@@H](Cc1ccc(O)cc1)C(=O)NO returned HT1080-NT tox 7.2%, DT40 TDP1 no CPT 8.5%, TDP1 cell CPT 10.7% and HT1080 IDH1KD tx 17.4%.
For CN(C)CCCN(C(=O)c1ccc2c(c1)CCCC2)c1nc2c(F)cccc2s1 the results were ELG1 repair inh inconclusive, HT1080-NT tox -16.5%, DT40 TDP1 no CPT 23.1µM*, IL-1B inflam inh -62.3*, TDP1 cell CPT 20.6µM* and HT1080 IDH1KD tx 0.3%.
`O=C(Nc1ccc(S(=O)(=O)NCCc2ccccc2)cc1)c1ccncc1` gave ELG1 repair inh 12.6%, HT1080-NT tox -28.6%, DT40 TDP1 no CPT inconclusive, IL-1B inflam inh 7.6, TDP1 cell CPT 18.4µM* and HT1080 IDH1KD tx -13.8%.
`N/C(=N\OC(=O)/C=C/c1ccccc1)c1ccccn1` gave ELG1 repair inh inconclusive, HT1080-NT tox 12.4%, DT40 TDP1 no CPT -24.2%, IL-1B inflam inh -26.1, TDP1 cell CPT -0.1% and HT1080 IDH1KD tx 13.5%.
[O-]/[N+](=C\c1ccncc1)c1ccc(Br)cc1 was read as ELG1 repair inh inconclusive, HT1080-NT tox -0.3%, DT40 TDP1 no CPT inconclusive, IL-1B inflam inh -26.2, TDP1 cell CPT 8.2µM* and HT1080 IDH1KD tx -1.3%.
Screening O=C(CSc1n[nH]c(-c2cccs2)n1)NCCc1ccccc1 returned ELG1 repair inh 13.4%, HT1080-NT tox -9.1%, DT40 TDP1 no CPT inconclusive, IL-1B inflam inh 25.2, TDP1 cell CPT inconclusive and HT1080 IDH1KD tx -2.8%.
For O=C(CSc1nc(-c2ccco2)cc(C(F)(F)F)n1)N1CCN(c2cccc(Cl)c2)CC1 the results were ELG1 repair inh inconclusive, HT1080-NT tox -8.3%, DT40 TDP1 no CPT 23.1µM*, IL-1B inflam inh -21.1, TDP1 cell CPT inconclusive and HT1080 IDH1KD tx -13.5%.
`COc1cc(CN(C(=O)c2ccccc2F)C2CCS(=O)(=O)C2)cc(OC)c1OC` (stereo unspecified) gave DT40 TDP1 no CPT -3.2% and TDP1 cell CPT 0.2%.
Cc1ccc(N=C2C(=S)N(c3ccc(C)cc3)C(=N)N2/N=C/c2ccc(Cl)cc2)cc1 was read as ELG1 repair inh inconclusive, HT1080-NT tox 0.2%, DT40 TDP1 no CPT 25.9µM*, IL-1B inflam inh inconclusive, TDP1 cell CPT 25.9µM* and HT1080 IDH1KD tx 9.5%.
Screening CCOc1ccc(N(CC(=O)Nc2ccc(C)c(Cl)c2)S(C)(=O)=O)cc1 returned ELG1 repair inh 7.0%, HT1080-NT tox -1.4%, DT40 TDP1 no CPT inconclusive, IL-1B inflam inh -12.0, TDP1 cell CPT inconclusive and HT1080 IDH1KD tx -14.9%.
CC(=O)c1c(O)cc(O)cc1CC(=O)O was read as ELG1 repair inh 1.8%, HT1080-NT tox 0.7%, DT40 TDP1 no CPT 4.5%, IL-1B inflam inh -1.5, TDP1 cell CPT 8.2% and HT1080 IDH1KD tx -3.3%.
CC(NC(=O)CNC(=O)C1CCCCC1)c1ccc(S(N)(=O)=O)cc1 (stereo unspecified) was read as ELG1 repair inh 4.2%, HT1080-NT tox -19.5%, DT40 TDP1 no CPT -9.2%, IL-1B inflam inh -3.0, TDP1 cell CPT 6.9% and HT1080 IDH1KD tx -2.6%.
For CC(NC(=O)COC(=O)c1cc(NS(=O)(=O)c2ccc(Cl)c([N+](=O)[O-])c2)ccc1O)C1CC2CCC1C2 (stereo unspecified) the results were ELG1 repair inh inconclusive, HT1080-NT tox inconclusive, DT40 TDP1 no CPT inconclusive, IL-1B inflam inh -107.4*, TDP1 cell CPT inconclusive and HT1080 IDH1KD tx inconclusive.
For Cc1cccc(-c2nc(SCCCOc3cc(C)c(Cl)c(C)c3)n3[nH]c(=O)cc3n2)c1 the results were DT40 TDP1 no CPT -14.8% and TDP1 cell CPT -12.1%.
For O=C(NCCc1ccccc1)C(=O)NCC1OCCN1S(=O)(=O)c1cc(F)ccc1F (stereo unspecified) the results were ELG1 repair inh -17.9%, HT1080-NT tox -1.0%, DT40 TDP1 no CPT inconclusive, IL-1B inflam inh -17.9, TDP1 cell CPT inconclusive and HT1080 IDH1KD tx 5.1%.
For Cc1ccc(C(O)c2ncc(-c3ccccc3Cl)[nH]2)c(C)c1 (stereo unspecified) the results were HT1080-NT tox inconclusive, DT40 TDP1 no CPT -23.3%, IL-1B inflam inh -14.2, TDP1 cell CPT inconclusive and HT1080 IDH1KD tx inconclusive.
Screening CCOC(=O)C1=CC[C@@H](c2ccccc2)N(S(=O)(=O)c2ccc(C)cc2)[C@@H]1C#N returned HT1080-NT tox -12.7%, DT40 TDP1 no CPT inconclusive, IL-1B inflam inh inconclusive, TDP1 cell CPT inconclusive and HT1080 IDH1KD tx inconclusive.
C[C@H]1C=C(C(=O)NCc2nc3ccccc3[nH]2)O[C@@H](OCc2ccc(CO)cc2)C1 was read as ELG1 repair inh 12.5%, HT1080-NT tox -17.7%, DT40 TDP1 no CPT -17.4%, IL-1B inflam inh -15.1, TDP1 cell CPT -20.6% and HT1080 IDH1KD tx -2.9%.
CN(Cc1nc2ccccc2n1C)C(=O)c1ccco1 was read as ELG1 repair inh -6.7%, HT1080-NT tox 5.8%, DT40 TDP1 no CPT 19.0%, IL-1B inflam inh 8.8, TDP1 cell CPT -5.2% and HT1080 IDH1KD tx 10.5%.
COc1ccc(NC(=O)Nc2ccc(O)c3ccccc23)cc1 was read as HT1080-NT tox -25.5%, DT40 TDP1 no CPT 13µM*, IL-1B inflam inh 0.5, TDP1 cell CPT 5.8µM* and HT1080 IDH1KD tx -9.6%.
CCOC(=O)Cc1cc(=O)n2[nH]cc(-c3cccc(Br)c3)c2n1 was read as ELG1 repair inh inconclusive, HT1080-NT tox -29.2%, DT40 TDP1 no CPT 23.1µM*, IL-1B inflam inh 8.9, TDP1 cell CPT inconclusive and HT1080 IDH1KD tx inconclusive.
For Nc1nc2ccccc2cc1C(=O)NCc1cccs1 the results were HT1080-NT tox -11.0%, DT40 TDP1 no CPT 7.31µM*, IL-1B inflam inh 47.6, TDP1 cell CPT 9.2µM* and HT1080 IDH1KD tx -25.8%.
Screening CCOC(=O)c1c(NC(=O)CSc2nc3ccc(OC)cc3[nH]2)sc2c1CC(C)(C)NC2(C)C returned ELG1 repair inh inconclusive, HT1080-NT tox 1.2%, DT40 TDP1 no CPT inconclusive, IL-1B inflam inh -93.8*, TDP1 cell CPT inconclusive and HT1080 IDH1KD tx -24.9%.
For CC(C)c1cc(C(=O)OCC(=O)NC2CC2)c(O)c(C(C)C)c1 the results were HT1080-NT tox -0.7%, DT40 TDP1 no CPT inconclusive, IL-1B inflam inh 8.6, TDP1 cell CPT inconclusive and HT1080 IDH1KD tx 0.5%.
